A selection: hits, their analogues and other compounds. The true share with any hit is near 4.7%.
tim23-1 inh: inhibits growth of tim23-1 mutant yeast. AID 463212. S. cerevisiae tim23-1 growth, BacTiter-Glo luminescence, 24 h. inhibition, % at 20 µM. hit rate 1.3% among 330,000;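 active = growth inhibition of the mutant yeast at or above 50%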;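 note: temperature-sensitive mutant grown at 25 °C; plate controls were DMSO-treated mutant yeast for no effect and medium wells lacking yeast for full effect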
tim10-1 inh: inhibits growth of tim10-1 mutant yeast. S. cerevisiae tim10-1 ts strain growth, BacTiter-Glo, 24 h. inhibition, % at 20 µM. hit rate 2.2% among 330,000;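 active = inhibition of at least 40%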;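 note: mutant grown at 25 °C; 0% = DMSO wells with yeast and 100% = wells holding no yeast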
ATG4B inhibitor: blocks human ATG4B protease cleavage of LC3 substrate; inhibition, % at 8.33 µM; hit rate 0.51% among 340,000; AID 504462; ATG4B cleavage of LC3-PLA2, NBD-HPC fluorescence, 1 h; Q9Y4P1; in the data active = inhibition above about 40%
Target sequence (Q9Y4P1 whole entry, looked up): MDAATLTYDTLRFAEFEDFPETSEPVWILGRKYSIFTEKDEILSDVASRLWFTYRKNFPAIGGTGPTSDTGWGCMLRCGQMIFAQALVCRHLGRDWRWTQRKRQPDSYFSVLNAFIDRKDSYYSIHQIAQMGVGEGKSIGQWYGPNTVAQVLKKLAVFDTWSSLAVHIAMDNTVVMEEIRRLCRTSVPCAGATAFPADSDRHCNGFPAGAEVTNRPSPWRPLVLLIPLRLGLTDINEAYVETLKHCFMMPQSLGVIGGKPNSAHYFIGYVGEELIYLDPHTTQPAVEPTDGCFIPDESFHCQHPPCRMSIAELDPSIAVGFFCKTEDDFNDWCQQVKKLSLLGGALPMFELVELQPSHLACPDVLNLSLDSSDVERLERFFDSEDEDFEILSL
SKKanGAS inh: SKKanGAS growth inhibition; S. pyogenes SKKanGAS, kanamycin growth, BacTiter-Glo, 6 h; inhibition, % at 7.5 µM; hit rate 1.3% among 300,000; AID 1662;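 active = mean replicate score, as percent of positive control median, at least 50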;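 note: strain carries kanamycin resistance gene driven by streptokinase promoter and grows in 40 µg/ml kanamycin; loss of luminescence reflects streptokinase promoter inhibition or plain growth inhibition; 0% = median of DMSO wells and 100% = positive control at its reference dose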
TIM10 inh: growth inhibitors of TIM10 yeast strain | AID 463195 | S. cerevisiae TIM10 strain growth, BacTiter-Glo luminescence, 24 h | inhibition, % at 10 µM | hit rate 1.4% among 330,000;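 active = inhibition of 40% or more at the single tested concentration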;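 note: wild-type TIM10 isogenic control strain grown at permissive 25 °C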
PfHsp90 yeast 2: growth inhibition of yeast expressing Plasmodium Hsp90; S. cerevisiae expressing PfHsp90, BacTiter-Glo ATP, 48 h; yeast lacking PDR1 and PDR3 efflux regulators; hit rate 0.32% among 310,000; inhibition, % at 9.4 µM;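 active = every replicate shows inhibition above about 80%, whatever the replicate mean, limit read from the data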;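 note: 0% = DMSO neutral controls and 100% = 20 µM radicicol positive controls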
The depositor's hits bear a star; . = no result shown.

SMILES	tim23-1 inh	tim10-1 inh	ATG4B inhibitor	SKKanGAS inh	TIM10 inh	PfHsp90 yeast 2
CC(Nc1ccc2c(c1)OCCO2)C(=O)Nc1ccc2c(c1)OCO2 (stereo not given)	-4.7	7.0	-5.1	.	-18.5	7.1
O=C(NC(=S)N1CCN(c2nc(-c3ccccc3)cs2)CC1)c1cccnc1	12.1	33.0	2.6	78.8*	15.1	-12.8
Cc1cc(Cl)ccc1OCC(=O)n1cc(C(=O)c2cc(Cl)ccc2O)cn1	38.0	21.8	.	-4.8	34.0	.
CC(C)C(=O)Nc1ccc(C(=O)N/N=C/c2cc(Br)cc(Br)c2O)cc1	-3.7	12.7	-6.6	67.9*	7.8	5.6
C=CCNC(=O)C1CCN(c2cc(C)nc(-c3ccccc3)n2)CC1	4.7	13.8	-0.1	1.6	6.1	22.2
Cc1ccc(C)c(NS(=O)(=O)c2ccc(-c3cnc(C4CC4)o3)cc2)c1	42.4	35.9	-8.1	3.8	0.2	-12.7
Nc1ccccc1C#CC(=O)c1ccccc1	-62.4	-23.1	-0.7	-3.9	23.6	114.4*
Cc1cc(C)n(-c2nc(-c3cccc(Cl)c3)cs2)n1	19.4	-7.1	-10.0	15.7	-13.3	16.9
COc1ccc(Oc2nc(C(F)(F)F)nc3ccccc23)cc1	35.7	24.0	23.5	51.8*	12.5	-3.4
COc1ccc(F)c(CN2CCCC(CNS(=O)(=O)c3cccc4cccnc34)C2)c1 (stereo not given)	12.3	10.6	-15.5	-5.0	-0.6	-29.8
Cc1ccc(/C=C/S(=O)(=O)NCC(=O)O)cc1	-3.2	7.4	-8.0	-0.5	4.6	-4.5
CC(C)CN(Cc1cc(=O)oc2cc(-c3ccccc3)c(O)cc12)CC(C)C	22.1	14.9	14.4	76.4*	23.2	-18.3
CC(=O)N(C)c1ccc(OCC(O)Cn2c3ccc(Cl)cc3c3cc(Cl)ccc32)cc1 (stereo not given)	23.7	38.7	-24.4	64.9*	39.2	97.7*
Cc1cc(C(F)F)nn1CC(=O)NC1C(=O)N2C(C(=O)O)=C(CSc3nnnn3C)CSC12 (stereo not given)	0.9	5.0	5.2	119.0*	6.7	5.0
O=C(c1cc2nc(-c3ccccc3)cc(C(F)(F)F)n2n1)N1CCCC1	.	.	0.4	.	.	-9.0
CC(C)C[C@H](NC(=O)c1nc[nH]c1C(=O)NCc1ccccc1)C(=O)OCc1ccccc1	15.3	14.9	-3.3	54.1*	8.1	-1.3
CN(C)C(=O)c1ccc(NC(=O)COC(=O)Cn2cc(C(F)(F)F)ccc2=O)cc1	8.3	5.9	-9.7	.	10.0	3.0
CCOc1ccc(NC(=O)CN(C)C(=O)C2CC(=O)N(c3ccc4c(c3)OCCO4)C2)cc1OCC (stereo not given)	-19.3	-34.2	-9.0	51.9*	-13.0	9.5
O=C(CCCSc1nc2ccccc2s1)NC1=NCCS1	24.4	0.0	-6.0	-0.6	-5.2	-5.2
Cc1ccc(C(=O)CC(=O)c2ccc(C)cc2O)cc1	.	.	2.7	61.7*	.	5.4
CC(=O)c1sc(NC(=O)c2cccs2)nc1C	24.5	12.2	-10.1	4.3	15.2	21.2
O=C(c1nc2ccc(Cl)cn2c1CN1CCC(CO)CC1)N1CCc2ccccc2C1	1.9	1.7	5.3	52.2*	10.6	-5.7
COC(=O)CSc1nnc(NC(=O)c2ccc3c(c2)OCO3)s1	-6.1	-5.2	1.6	52.4*	-25.0	-11.6
COc1cc(CCNC(=O)c2ccccc2NC(=O)C2=C(C)OCCS2)cc(OC)c1OC	16.7	9.5	-5.6	-5.2	2.6	3.3
COC(=O)c1ccc(NC(=O)Nc2ccc([N+](=O)[O-])cc2)cc1	-14.2	-15.4	0.3	50.8*	-21.1	-0.1
SMILES	tim23-1 inh	tim10-1 inh	ATG4B inhibitor	SKKanGAS inh	TIM10 inh	PfHsp90 yeast 2
COc1nc(Nc2nc3ccccc3c(=O)[nH]2)nc2ccc(C)cc12	21.3	25.2	8.0	85.2*	37.2	-3.8
O=c1[nH]c(=S)[nH]c2c1C(c1cc([N+](=O)[O-])c(N3CCOCC3)cc1N1CCOCC1)O2 (stereo not given)	-1.9	1.3	2.3	-19.3	2.0	-14.1
Cc1cccc(NC(=S)Nc2cccc(C(F)(F)F)c2)n1	35.5	20.0	3.9	16.7	8.4	-34.8
Cc1cc(C)c2c(=O)n(CC(=O)N3CCC(N4CCCCC4)CC3)sc2n1	13.8	12.2	-8.4	0.7	-3.6	4.9
C/C(CCc1ccco1)=N\NC(=O)CNc1c(Br)cc(Br)cc1Br	11.8	3.7	-1.0	7.9	3.5	-64.6
CCCCCC(=O)Cc1cc(O)cc2c1C(=O)Oc1cc(O)c(C(=O)O)c(CCCCC)c1O2	24.4	28.0	18.7	71.3*	15.1	.

Compound activity as filed in PubChem.
